High-throughput results (PubChem BioAssay)
Autofluor 339 – intrinsic fluorescence of library compounds, ex339/em460 – biochemical, MLSMR library, data from DPM-DC assay, artefact control, profiling panel. compound autofluorescence, ex339/em460 nm, NADH buffer; active compounds read high; 1 = no-compound wells, NADH background. 5.5% of 65,000 active. fluorescence fold increase at 10 µM;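 active = at 10 µM, mean starting fluorescence two-fold or more over control wells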;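 also: signal is the first read of a kinetic run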
MK inhibit – S. pneumoniae MK inhibitors, primary screen, biochemical, PK/LDH-coupled NADH absorbance; mevalonate kinase [Streptococcus pneumoniae D39]; purified MK, PK/LDH-coupled NADH absorbance 340 nm; 0.48% of 65,000 active; AID 555, 2006; inhibition, % at 10 µM;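 active = ranked among the strongest by inhibition in the single 10 µM screen, a fixed top-ranked set picked for dose follow-up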
NADH coupling – inhibitors of PK/LDH coupling enzymes, profiling panel, artefact control, biochemical, MLSMR library; coupled PK/LDH NADH assays, four targets; IC50, µM (titrated, usually from 10 µM), for the others: at the highest dose inhibition; 0.02% of 65,000 active;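 active = single-dose screening hits from any of four coupled enzyme assays that gave an IC50 when retested across doses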;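 also: the DPM-DC format reads NADH fluorescence rather than 340 nm absorbance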
DPM-DC inhibit – S. pneumoniae DPM-DC inhibitors, primary screen, biochemical, PK/LDH-coupled NADH fluorescence; 0.49% of 65,000 active; purified DPM-DC; AID 556, 2006; calls only at 10 µM;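 active = the 320 compounds with the highest percent inhibition in the single-dose primary screen, excluding strongly autofluorescent ones, cut at about 32% in these data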;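 also: kinetic rate of NADH fluorescence loss reporting ADP formed by the decarboxylase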
PMK inhibit – S. pneumoniae PMK inhibitors, primary screen, biochemical, mevalonate pathway, pilot trial included; phosphomevalonate kinase (Streptococcus pneumoniae D39); purified PMK, PK/LDH-coupled NADH absorbance 340 nm; inhibition, % at 10 µM; 0.49% of 65,000 active;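 active = top-ranked compounds by inhibition in the single 10 µM screen, taking a fixed number of the strongest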;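 also: 0% = full reaction with DMSO carrier and 100% = background rate without enzyme reaction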
Abs 340nm – compound light absorbance at 340 nm, profiling panel, artefact control, biochemical, MLSMR library, data from PS, PMK, MK assays; compound absorbance at 340 nm, fold over control; AID 708, 2007; fold change at 10 µM; 65,000 tested, under 10 active;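 active = at 10 µM dose, initial 340 nm absorbance at least 2 fold that of control wells; inactive = change under 2 fold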;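 also: initial absorbance extrapolated from kinetic A340 decline of NADH oxidation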
* marks the source's active call; other numbers are inactive results; i = inactive; nt = no result shown; + = active, no number. In the library only some 6.5% were active in any assay of this set; here they are far more common.

SMILES	Autofluor 339	MK inhibit	NADH coupling	DPM-DC inhibit	PMK inhibit	Abs 340nm
Cn1nc(CC(=O)Nc2ncc(Br)s2)c2ccccc2c1=O	1.07	0.0	8.0%	i	25.0*	1.04
CCOc1ccc2cc(C#N)c(SCC(=O)NC(C)CC)nc2c1 (stereo not given)	3.22*	5.0	5.0%	i	0.0	1.02
COc1cc(NC(=O)c2cccs2)c(OC)cc1NC(=O)CCn1nnc2ccccc21	1.07	8.0	5.0%	i	5.0	1.03
CC1CN(S(=O)(=O)c2cccc(-c3cn4cccnc4n3)c2)CC(C)O1 (stereo not given)	3.78*	5.0	5.0%	nt	4.0	1.12
COc1ccc(-c2nn(-c3ccccc3)cc2C(=O)N2CCOCC2)cc1	1.07	1.0	1.0%	i	2.0	1.03
CC1N=C2c3ccccc3N=C(SCc3cc(=O)n4ccccc4n3)N2C1=O (stereo not given)	1.41	9.0	6.0%	i	8.0	1.14
CN(C(=O)C1CCOC1)c1nnc(C2CCOC2)s1 (stereo not given)	1.08	1.0	9.0%	i	27.0*	1
O=C1CCCc2[nH]nc(-c3cccnc3)c21	1.08	6.0	6.0%	i	12.0	1.01
CCOC(=O)c1sc2nc(SCC(=O)NCc3ccco3)n(Cc3ccccc3)c(=O)c2c1C	1.74	5.0	5.0%	+	4.0	1.02
CCOc1ccccc1Oc1c(C)oc2c(CN3CCN(C)CC3)c(O)ccc2c1=O	3.93*	9.0	12.0%	nt	14.0	1.12
O=c1c2cc(N3CCOCC3)ccc2[nH]c(=S)n1Cc1ccccn1	3.54*	4.0	17.0%	+	14.0	1.08
COCCn1c(=N)c(C(=O)NCc2ccco2)cc2c(=O)n3ccccc3nc21	3.03*	4.0	14.0%	i	10.0	1.03
CCOC(=O)Cc1c(C)c2c(O)cc(O)cc2oc1=O	2.43*	5.0	4.0%	nt	0.0	1.06
O=C(c1cc2nc(-c3ccccc3)cc(C(F)(F)F)n2n1)N1CCCC1	1.25	6.0	2.0%	i	0.0	1.05
CCOC(=O)CS(=O)(=O)c1nc(-c2ccccc2)cc(C(F)(F)F)n1	1.04	10.0	4.0%	i	6.0	0.98
CCN(CC)c1ccc(-c2nn3c(-c4ccccc4OC)nnc3s2)cc1	3.62*	3.0	4.0%	nt	4.0	1.08
Cc1onc(-c2ccccc2Cl)c1C(=O)Nc1cccc(-c2cn3cccnc3n2)c1	3.55*	2.0	3.0%	nt	10.0	1.03
Cc1ccc(C(c2nnnn2CC2CCCO2)N2CCN(C(=O)c3ccco3)CC2)cc1 (stereo not given)	0.83	0.0	15.0%	i	32.0*	0.97
O=C(CSc1nnc(-c2ccncc2)n1-c1ccc(Cl)cc1)N1CCOCC1	1.07	15.0	8.0%	i	3.0	1.07
COc1ccc(-c2ccc(-c3noc(C4CCCCC4)n3)c(OC)n2)cc1	3.67*	6.0	8.0%	nt	10.0	1.08
Cc1nnc(NC(=O)c2ccco2)s1	1	7.0	2.0%	i	4.0	1
COCC(=O)Nc1c(C(=O)Nc2cccc(OC)c2)oc2ccccc12	1.29	7.0	5.0%	i	8.0	1.07
COc1cccc(CC(=O)Nc2nccs2)c1	1.09	0.0	4.0%	i	12.0	0.99
Cc1oc(-c2cccc(Cl)c2)nc1CN1CCCC(C(=O)NC(C)c2ccc3c(c2)OCCO3)C1 (stereo not given)	1.08	9.0	3.0%	i	0.0	1.08
CCOCCCn1c(=S)[nH]c2cc(C(=O)N3CCOCC3)ccc2c1=O	1	10.0	7.0%	i	11.0	1.02
SMILES	Autofluor 339	MK inhibit	NADH coupling	DPM-DC inhibit	PMK inhibit	Abs 340nm
Cc1nc2ccc3nc(NC(=O)c4ccco4)sc3c2s1	1.29	1.0	12.0%	i	30.0*	1.2
Fc1ccc(CSc2nncn2NCc2ccc3c(c2)OCO3)cc1	1.12	5.0	2.0%	i	0.0	1.05
CN(C(=O)c1cc2nc(-c3ccco3)cc(C(F)(F)F)n2n1)C1CCCCC1	2.18*	6.0	5.0%	nt	4.0	1.1
Cc1[nH]nc2nc3c(c(OC(=O)c4ccccc4)c12)c(=O)n(C)c(=O)n3C	1.1	3.0	3.0%	i	7.0	1.08
O=C(c1cccnc1)N1CCc2ccccc2C1	1.13	9.0	16.0%	i	34.0*	1.02
COc1ccccc1N1CCN(c2nc(N)c(C#N)c(CC#N)c2C#N)CC1	1.06	7.0	7.0%	i	4.0	1.09
Cc1ccc(S(=O)(=O)N2CCCC(C(=O)NCC3COCCO3)C2)cc1 (stereo not given)	1.08	3.0	1.0%	i	1.0	1.04
O=c1[nH]ncn2cccc12	1.1	10.0	8.0%	i	15.0	0.99
Nc1c2c(nc3ccccc13)N(c1ccccc1)CC2	2.27*	42.0*	21.0%	nt	0.0	1.08
CCOC(=O)c1ccccc1NC(=O)CSc1nnc(Cc2cccn2C)n1-c1ccc(C)cc1	2.01*	6.0	4.0%	i	7.0	1.01
Cc1ccccc1Cn1cc(NC(=O)c2noc3c2CC(C(C)(C)C)CC3)cn1 (stereo not given)	1.7	5.0	2.58µM*	i	20.0	0.99
Cc1cc(=O)oc2cc(OCC(=O)N3c4ccccc4CC3C)ccc12 (stereo not given)	1.87	0.0	7.0%	i	14.0	1.05
Cc1ccc(=O)n(C(C(=O)NCc2ccco2)C(=O)c2ccc(F)cc2)c1 (stereo not given)	1.1	9.0	6.0%	i	8.0	1.02
COc1ccc(OC)c(C(C)NC(=O)c2ccco2)c1 (stereo not given)	1.13	5.0	4.0%	i	7.0	1.04
Cc1nc2sc(C#N)c(N)c2c2c1CCCC2	2.52*	0.0	3.0%	nt	1.0	1.01
CCCCc1c(O)n2c(nc3ccccc32)[nH]c1=O	1.04	4.0	1.0%	i	0.0	1.01
Cc1ccc(C)c(NC(=O)CNS(=O)(=O)c2ccccc2)c1	1.11	10.0	6.0%	i	4.0	1.02
COCCCNC(=O)c1c(N)n(-c2ccc3c(c2)OCO3)c2nc3ccccc3nc12	2.67*	3.0	5.0%	i	3.0	1.1
COc1ccc(-c2cn3cc(Cl)ccc3n2)cc1OC	4.8*	0.0	3.0%	nt	5.0	1.1
COc1ccccc1-c1coc2c(CN3CCN(CCO)CC3)c(O)ccc2c1=O	3*	4.0	1.0%	nt	0.0	1.03
O=c1oc2ccc(Br)cc2cc1-c1nc2ccccc2o1	2.27*	9.0	10.0%	i	6.0	1.01
Cc1c(OCC(=O)OC(C)(C)C)ccc2c3c(c(=O)oc12)CCC3	1.89	4.0	1.0%	i	0.0	1.07
O=c1c2cc(N3CCOCC3)ccc2[nH]c(=S)n1CCCN1CCCCCC1	2.91*	11.0	10.0%	i	10.0	1.06
